Source: PubChem BioAssay
DT40 TDP1 no CPT: qHTS for Inhibitors of human tyrosyl-DNA phosphodiesterase 1 (TDP1): qHTS in cells in absence of CPT | 15% of 420,000 active | AID 686978, 2013 | DT40 Tdp1-/- hTDP1 cells, no CPT, ATP luminescence, 48 h | Potency, µM (highest dose often 46.2 µM), inactives show top-dose activity change, negative = growth inhibition, actives largely listed as inhibitors; note: potency is the fitted concentration of half-maximal effect; nearly all actives have a fitted effect of over 55% in size
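Compound effects on proliferation are scored in DT40 Tdp1-/-;hTDP1 cells in the absence of CPT. ATP levels (CellTiter-Glo luminescence) are recorded after a ≥48 hr, 37 °C incubation.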
IL-1B inflam inh: inhibitors of inflammasome signaling (IL-1 beta secretion); activity change, % at 57.5 µM; THP-1 LPS/ATP IL-1B secretion, AlphaLISA, 16 h; hits give low values; 4.7% of 360,000 active; in the data active = activity change below about -50%; inconclusive = mostly about -30% to -49%
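Secreted IL-1B measured by AlphaLISA bead assay after 16 h compound exposure of THP-1 cells; compounds (final up to 57.5 uM) added 1 h before LPS (250 ng/mL) and ATP (1.25 mM) stimulation; lower signal means less secretion.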
DT40 TDP1 CPT: DT40-hTDP1 cell growth loss with CPT; AID 686979; Potency, µM (doses to about 46.2 µM), without a hit: top-dose activity change, negative = growth inhibition, usual class: inhibitors; 12% of 420,000 active; chicken DT40 Tdp1-/-;hTDP1 cells + 20 nM CPT, ATP luminescence, 48 h; note: potency is the fitted concentration of half-maximal effect; nearly all actives have a fitted effect of over 55% in size
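Chicken DT40 Tdp1-/- cells stably complemented with human TDP1 were seeded at 400 cells/well in medium containing 20 nM camptothecin, exposed to pin-transferred compounds, and grown at 37 °C for at least 48 hr. Viability was read as ATP luminescence.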
HT1080 IDH1KD tx: toxicity to HT-1080 IDH1 knockdown cells (counter line); HT-1080 IDH1 knockdown viability, ATP luminescence, 48 h; Potency, µM (titrated, usually from 46.1 µM), without a hit: top-dose activity, negative = toxicity, most hits filed as cytotoxic; 2% of 360,000 active; AID 686971;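 note: potency is the fitted concentration of half-maximal effect; 0% = DMSO wells and -100% = cell-free medium wells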
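Cytotoxicity counter-line: IDH1KD HT-1080, 48 h, CellTiter-Glo. Curves classed by r2, magnitude and activity.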
HT1080NT lethal: kills 2HG-producing HT-1080-NT fibrosarcoma cells. HT-1080-NT fibrosarcoma viability, CellTiter-Glo ATP luminescence, 48 h. Potency, µM (doses to about 46.1 µM), inactives show at the top dose activity, negative = less viability, hits mostly cytotoxic. 1.6% of 360,000 active;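 note: NT is the 2HG producing partner of a matched IDH1 knockdown line; potency is the fitted concentration of half-maximal effect; 0% = DMSO-treated cells and -100% = media-only wells without cells; nearly all actives have a fitted effect of over 55% in size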
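Viability of the 2HG-overproducing fibrosarcoma line after 48 hours of compound exposure at 37 degrees C was determined by luminescence with CellTiter-Glo, and concentration-effect curves were then fitted and categorized.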
Starred values were filed as active, the others as inactive; ? = inconclusive; nt = no result shown; [ ] = another dose, or the depositor's remark. The list is not random: actives were taken first. Their share in the collection is about 19%. Unless noted, calls come from the whole dose curve; as a rule, active = well fitted curve in the direction sought with a large enough effect; inconclusive = small, poorly fitted or top-dose-only effect, or another doubt; inactive = no such curve, though single readings can be large; an effect the other way counts as inactive or inconclusive. Unless noted, % is set by controls: 0 for no effect and ±100 for the full control effect.

SMILES	DT40 TDP1 no CPT	IL-1B inflam inh	DT40 TDP1 CPT	HT1080 IDH1KD tx	HT1080NT lethal
CC(C1CC1)N(C(=O)c1ccccc1[N+](=O)[O-])c1ccccc1 (configuration not stated)	8.2µM*	-14	21µM*	0%	-9%
CNC(=S)N/N=C/c1c(Cl)cccc1Cl	?	-1	?	4%	13%
CCOC(=O)COC(=O)c1ccc(Oc2cc(C)nc(SC)n2)cc1	-4%	6	22%	-1%	0%
CCCOc1ccc(C2C(=O)N(C3CCCCCC3)CC(=O)N2CCC2=CCCCC2)cc1OC (configuration not stated)	-20%	nt	-12%	nt	nt
COc1ccc(S(=O)(=O)N(Cc2cc3cc(C)ccc3[nH]c2=O)CC2CCCO2)cc1 (configuration not stated)	21µM*	-16	?	7%	5%
COc1ccc(OC)c2[nH]c(=O)c(CCNC(=O)c3ccc(S(=O)(=O)N4CCCCC4)cc3)cc12	?	20	?	3%	5%
COc1ccc(CNC(=O)C(=O)NCCCn2ccnc2)cc1	8%	-22	-17%	7%	-1%
COc1ccc(NC(=O)Cn2c(=O)oc3cc(S(=O)(=O)NC4CCCC4)ccc32)cc1OC	21µM*	nt	?	nt	nt
CCC(=O)N(CC(=O)Nc1sc(C)c(C)c1C(N)=O)C1CCCC1	13µM*	17	23µM*	18%	1%
Cc1cc(C)c(C(=O)/C=C/c2cccs2)c(=O)[nH]1	?	-73*	?	-9%	-1%
O=c1c2c3c(sc2nc2n1CCCC2)CCC3	-12%	-13	-7%	0%	1%
CCc1ccccc1NC(=O)Cc1c(C(=O)O)[nH]c2ccc(Cl)cc12	-1%	nt	-3%	nt	nt
CN1CCc2c(sc(NC(=O)Cc3ccc(F)cc3)c2C(N)=O)C1	7%	-2	20%	7%	4%
CN(C)C1=NC[C@H](Cc2ccccc2)N1CC1CCC(C(C)(C)C)CC1 (some centres not stated)	13µM*	-26	21µM*	-13%	-26%
O=C(c1ccc(F)cc1)N1CCN(C(=O)c2ccc([N+](=O)[O-])cc2)CC1	-5%	-10	-27%	8%	-2%
OC[C@@H]1CN(Cc2cccc3ccccc23)C[C@H](n2cnc3c(NCc4ccco4)ncnc32)O1	21µM*	?	21µM*	?	?
Cc1cccc(C)c1NC(=O)C(c1ccc(C(F)(F)F)cc1)n1c(=O)c(-c2ccccc2)nc2ccccc21 (configuration not stated)	?	46	?	-1%	13%
CCn1cc2nc(SCC(=O)Nc3cc(OC)ccc3OC)n(Cc3ccc(Cl)cc3)c(=O)c2n1	8.2µM*	nt	12µM*	nt	nt
O=C(COc1ccccc1)NCc1ccc2c(c1)CCN2C(=O)c1ccccc1	6.5µM*	nt	12µM*	nt	nt
CCC(C)Nc1nc(N)c([N+](=O)[O-])c(N2CCCCCC2)n1 (configuration not stated)	2.6µM*	?	?	-11%	-3%
Cn1nc(C(=O)Nc2nc(-c3ccc(F)cc3)cs2)ccc1=O	6.5µM*	?	?	-10%	-20%
C=C1CCC(O)C2(C)CCC3C(C)C(=O)OC3C12O (configuration not stated)	21%	19	31%	5%	6%
O=C(Nc1ccccc1)Nc1ccc(Cl)nc1Cl	?	-79*	?	-15%	-2%
Cc1cccc(N(C(=O)c2csnn2)C(C(=O)NC2CCCCC2)c2ccccn2)c1C (configuration not stated)	-18%	-18	1%	-7%	13%
COC(=O)c1ccc(C2c3c(oc4ccc(C)cc4c3=O)C(=O)N2Cc2ccc3c(c2)OCO3)cc1 (configuration not stated)	-3%	nt	10%	nt	nt
SMILES	DT40 TDP1 no CPT	IL-1B inflam inh	DT40 TDP1 CPT	HT1080 IDH1KD tx	HT1080NT lethal
NC(=O)C1CC(=O)N(c2ccc(OCc3ccc(Cl)cc3)cc2)C1 (configuration not stated)	23µM*	-3	?	2%	1%
CC(C)CC1C(=O)N(Cc2cn(CCC3OCCO3)nn2)CCS(=O)(=O)N1Cc1ccc(-c2ccccc2)cc1 (configuration not stated)	21µM*	-9	18µM*	-27%	?
COc1ccc(CN(C)C(=O)c2cc(-c3ccccc3)nc3ccc(C)cc23)c(OC)c1OC	16µM*	-64*	18µM*	-6%	-7%
Cc1ccc(SCC(=O)Nc2ccc(N3CCN(C)CC3)c(F)c2)c(C)c1	16µM*	-20	21µM*	?	?
Cc1cccc(CN2C[C@H](Sc3ccccn3)C[C@H]2C(=O)Nc2ccc3sc(C)nc3c2)c1	-20%	nt	1%[9.04 µM]	nt	nt
CN(C)c1cccc(C(=O)NN2C(=O)NC3(CCCCC3)C2=O)c1	-24%	1	-23%	8%	11%
O=C(CNC(=O)c1ccccc1F)NCCN1C(=O)S/C(=C\c2ccccc2Cl)C1=O	?	6	-26%	3%	0%
Cc1ccc(NCC(=O)Nc2ccc(F)c(Cl)c2)cc1S(=O)(=O)N1CCOCC1	21µM*	-17	?	-17%	-13%
Cn1nc(C(C)(C)C)cc1NC(=O)Nc1cc(Cl)cc(Cl)c1	?	-98*	16µM*	?	16µM*
CN1C2CCC1CC(NS(=O)(=O)c1ccc(C#N)cc1)C2 (configuration not stated)	11%	21	-6%	2%	5%
COc1cc(NC(=O)c2ccc(S(=O)(=O)N(C)c3ccccc3OC)cc2)cc(OC)c1	21µM*	-3	18µM*	-1%	-22%
COCCCNC(=O)/C(C#N)=C/c1c(N2CCN(c3ccccc3)CC2)nc2ccccn2c1=O	15µM*	0	?	2%	5%
CCC(C)N(C(=O)Cn1nnc(-c2ccc(Cl)cc2)n1)C1CCS(=O)(=O)C1 (configuration not stated)	5%	0	-16%	-3%	-5%
Cc1ccc(NC(=O)C2CCN(S(=O)(=O)c3ccc4ccccc4c3)CC2)nc1	?	-10	1%	-1%	1%
COc1ccc(-c2cc(C(=O)Nc3cc(S(N)(=O)=O)ccc3C)c3ccccc3n2)cc1OC	23µM*	-6	?	-11%	-14%
Cc1c(C(=O)NCc2ccc(F)cc2)oc2ccc(S(=O)(=O)N3CCOCC3)cc12	15µM*	-22	?	-15%	-2%
CCN(CC)CCOCCn1c(C)ccc1C	?	-13	?	1%	0%
CC(=O)c1ccc(Nc2nc(-c3sc(C)nc3C)cs2)cc1	1.8µM*	1	2.1µM*	2.9µM*	?
CN(C1=C(NC(=O)c2ccccc2)C(=O)c2ccccc2C1=O)C1CCS(=O)(=O)C1 (configuration not stated)	2.6µM*	?	2.6µM*	-24%	?
Cc1nc([N+](=O)[O-])cn1CC(=O)c1ccc(OC(F)(F)F)cc1	-6%	23	-15%	-6%	-4%
